PubChem BioAssay AID1053125 (Broad Institute, 2014)
Entries with a potency or affinity are not part of this list. A number with no mark means an inactive call.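 How the source made its calls: active means viability loss whose fitted half-maximal concentration is at most twice the top valid tested dose; inconclusive means flat curve with 30 to 70% loss, or poor fit; inactive means the rest.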

assay: HepG2 cell cytotoxicity, dose response, cytotoxicity control, ATP luminescence, cherry-pick, set 6 (AID 1053125); settings: HepG2 viability, ATP luminescence (CellTiter-Glo), 72 h; series mostly up to 26 µM; activity change, negative = cytotoxicity: at the top concentration;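 further: negative values mean loss of viability signal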

Compound | activity change, negative = cytotoxicity [%]
Cc1ccc(C(=O)OCC(=O)Nc2c(C)nn(-c3ccccc3)c2C)c(O)c1 | 9.12
CCOC(=O)c1cc2c(=O)n3ccccc3nc2n(Cc2ccc(Cl)cc2)c1=N | -10.4
COc1cc(C(=O)NCCCNc2nc3c(C)cc(C)cc3cc2C#N)cc(OC)c1OC | -12
CCOC(=O)c1cc2c(=O)n3ccccc3nc2n(CCCOC)c1=NC(=O)c1ccncc1 | -12.2
Cc1ccc2nc3c(cc(C(N)=S)c(=N)n3CCCOC(C)C)c(=O)n2c1 | -1.02
CCOc1ccc(S(=O)(=O)Nc2ccc(C(=O)N(CC)CC(=O)NCc3cccs3)cc2)cc1 | -9.89
CC(C)CCN(CCC(C)C)CC(O)Cn1c2ccccc2c(=O)c2ccccc21 (stereo not given) | -16
CCc1nnc(NC(=O)c2ccc(-c3ccccc3F)o2)s1 | -17
COc1ccc(C2CC(c3ccccc3)=NN2c2ccc(C(N)=O)cc2)cc1 (stereo not given) | 2.22
COCCNC(=S)N/N=C/c1ccc(-c2ccc([N+](=O)[O-])cc2)o1 | -8.06
CCOc1ccc2nc(NCCCNS(=O)(=O)c3ccc(C)cc3)c(C#N)cc2c1 | -1.54
O=[N+]([O-])c1cccc(Nc2c3ccccc3nc3ccccc23)c1 | -17.4
CCc1cccc(C)c1NC(=S)NCc1ccc2c(c1)cc(C)n2C | 9.93
Cc1ccc2[nH]c3ccccc3c(=O)c2c1 | -13.1
CCN(CC)CCCNc1nc(C)cc(COC)c1C#N | -2.85
CC1CCCCC1NC(=O)CN1C(=O)c2cccc(N)c2C1=O (stereo not given) | -3.23
CCCN1CCc2c(sc(NC(=O)C3CCN(S(=O)(=O)c4cccs4)CC3)c2C(N)=O)C1 | -10.9
O=c1c2ccccc2n(CC(O)CN2CCCCC2)c2ccccc12 (stereo not given) | 0.985

Compound | activity change, negative = cytotoxicity [%]
O=C(NNc1cc(N2CCCC2)nc(N2CCCC2)n1)c1ccc([N+](=O)[O-])cc1 | -4.33
CCOCCCNc1c(CC)c(C)c(C#N)c2nc3ccccc3n12 | -11.8
CCOc1ccc(C(=O)c2cc3ccc(O)cc3oc2=O)cc1 | 7.1
CCN(CC)CCN1C2=C(C(=O)CC(C)(C)C2)C(c2cccc(F)c2)C2=C1CC(C)(C)CC2=O | -3.85
CCOC(=O)C(NC(=O)c1ccccc1)(OCC1(CC)COC1)C(F)(F)F (stereo not given) | -2.01
Cc1ccc(S(=O)(=O)CCC(=O)OCC(=O)Nc2cccc(S(=O)(=O)N3CCCCC3)c2)cc1 | -2.25
O=C(/C=C/c1ccccc1)C1=C(O)C(=O)N(CCO)C1c1ccc2c(c1)OCO2 (stereo not given) | -10.5
CCCOc1ccccc1/C=C1\SC(N)=NC1=O | -8.75
CSCCC1(C(=O)O)NC(c2ccccc2O)C2C(=O)N(C(C)C)C(=O)C21 (stereo not given) | 4.52
CCCCN(CCCC)CC(O)Cn1c2ccccc2c(=O)c2ccccc21 (stereo not given) | -21.4
O=C(NS(=O)(=O)c1ccc(Cl)s1)c1ccccc1 | -5.86
CCCCN1C=C(C(=O)OC)C(c2ccccc2Cl)C(C(=O)OC)=C1 | 11.9
CC1=C(C(=O)N2CCN(c3cc(C)ccc3C)CC2)C2(CCCCC2)OC1=O | -6.7
CCOc1ccc2nc(NCCCNC(=O)c3cc(OC)c(OC)c(OC)c3)c(C#N)cc2c1 | -2.45
O=C(Cn1ccc([N+](=O)[O-])n1)N1CCCCCC1 | -2.07
Cc1cc2c(C)cc(=O)oc2c2c1NCCC2 | -2.33
Cc1ccc(-n2c(C)cc(/C=N/NC(=O)Cn3c4ccccc4c(=O)c4ccccc43)c2C)cc1 | -6.83
